# ChEMBL document CHEMBL1961873, “Compounds: GSK PKIS; Assays: Nanosyn kinase panel” (2012)
# How the values were obtained:
# [1] = biological target: T1, Inhibitor of nuclear factor kappa-B kinase subunit epsilon (Homo sapiens) (UniProt Q14164); details: at 1 µM;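 further: reported values are averaged percent inhibition figures against human IKKε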
# T1 sequence (whole entry): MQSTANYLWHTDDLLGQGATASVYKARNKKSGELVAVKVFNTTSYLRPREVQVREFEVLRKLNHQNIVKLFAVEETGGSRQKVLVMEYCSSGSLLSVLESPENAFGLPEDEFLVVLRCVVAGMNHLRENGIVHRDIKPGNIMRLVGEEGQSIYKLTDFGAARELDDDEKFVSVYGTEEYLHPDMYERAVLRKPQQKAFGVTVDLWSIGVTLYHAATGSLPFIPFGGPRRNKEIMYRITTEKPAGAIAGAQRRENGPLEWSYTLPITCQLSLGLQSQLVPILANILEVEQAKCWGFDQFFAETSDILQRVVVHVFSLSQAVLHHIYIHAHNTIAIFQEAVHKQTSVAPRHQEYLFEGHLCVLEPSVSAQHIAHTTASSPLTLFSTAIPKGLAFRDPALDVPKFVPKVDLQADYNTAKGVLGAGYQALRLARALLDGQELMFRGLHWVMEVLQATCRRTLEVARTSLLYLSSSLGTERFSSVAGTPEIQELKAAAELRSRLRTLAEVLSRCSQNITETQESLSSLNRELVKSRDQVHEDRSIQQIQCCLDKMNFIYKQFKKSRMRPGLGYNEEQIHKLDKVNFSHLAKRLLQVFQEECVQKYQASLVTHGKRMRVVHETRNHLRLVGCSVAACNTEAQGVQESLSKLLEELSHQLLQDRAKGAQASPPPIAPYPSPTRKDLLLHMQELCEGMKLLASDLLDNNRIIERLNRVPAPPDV
# [2] = biological target: T2, Serine/threonine-protein kinase Nek1 (Homo sapiens) (UniProt Q96PY6); details: at 0.1 µM
# T2 sequence (whole entry): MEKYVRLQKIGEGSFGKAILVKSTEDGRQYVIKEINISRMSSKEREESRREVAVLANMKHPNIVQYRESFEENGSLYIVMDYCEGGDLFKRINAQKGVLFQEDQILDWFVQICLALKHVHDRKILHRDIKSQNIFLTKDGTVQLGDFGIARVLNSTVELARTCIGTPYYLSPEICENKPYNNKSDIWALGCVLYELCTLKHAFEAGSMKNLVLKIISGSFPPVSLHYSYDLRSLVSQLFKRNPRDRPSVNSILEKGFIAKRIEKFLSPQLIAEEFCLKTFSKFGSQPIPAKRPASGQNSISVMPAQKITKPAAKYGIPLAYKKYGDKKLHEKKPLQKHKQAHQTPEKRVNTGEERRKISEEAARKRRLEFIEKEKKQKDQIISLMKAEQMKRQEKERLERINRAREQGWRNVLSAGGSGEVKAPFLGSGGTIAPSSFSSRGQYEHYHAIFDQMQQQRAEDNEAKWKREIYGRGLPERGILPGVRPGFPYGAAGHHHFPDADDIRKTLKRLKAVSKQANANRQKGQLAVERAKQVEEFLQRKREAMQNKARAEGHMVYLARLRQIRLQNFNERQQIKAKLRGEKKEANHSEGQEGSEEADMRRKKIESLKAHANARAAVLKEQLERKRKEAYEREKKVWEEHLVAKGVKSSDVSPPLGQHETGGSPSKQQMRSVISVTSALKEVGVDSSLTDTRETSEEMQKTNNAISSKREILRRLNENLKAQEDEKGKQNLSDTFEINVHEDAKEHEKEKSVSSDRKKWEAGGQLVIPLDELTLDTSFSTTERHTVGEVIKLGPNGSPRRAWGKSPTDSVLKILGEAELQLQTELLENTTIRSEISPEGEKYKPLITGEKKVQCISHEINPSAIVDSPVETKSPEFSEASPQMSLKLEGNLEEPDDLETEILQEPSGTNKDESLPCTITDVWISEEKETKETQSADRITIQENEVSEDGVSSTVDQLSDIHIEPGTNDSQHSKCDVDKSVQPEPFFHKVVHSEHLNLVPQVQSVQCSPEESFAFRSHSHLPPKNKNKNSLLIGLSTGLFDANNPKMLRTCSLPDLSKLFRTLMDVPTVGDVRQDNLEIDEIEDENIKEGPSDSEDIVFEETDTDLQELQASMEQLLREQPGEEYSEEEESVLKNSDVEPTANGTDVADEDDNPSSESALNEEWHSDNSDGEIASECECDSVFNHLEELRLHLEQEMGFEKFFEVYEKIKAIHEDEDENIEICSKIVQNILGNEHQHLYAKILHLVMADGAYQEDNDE
# [3] = biological target: T2, Serine/threonine-protein kinase Nek1 (Homo sapiens); details: at 1 µM
# [4] = biological target: T3, Serine/threonine-protein kinase Nek2 (Homo sapiens) (UniProt P51955); details: at 0.1 µM
# T3 sequence (whole entry): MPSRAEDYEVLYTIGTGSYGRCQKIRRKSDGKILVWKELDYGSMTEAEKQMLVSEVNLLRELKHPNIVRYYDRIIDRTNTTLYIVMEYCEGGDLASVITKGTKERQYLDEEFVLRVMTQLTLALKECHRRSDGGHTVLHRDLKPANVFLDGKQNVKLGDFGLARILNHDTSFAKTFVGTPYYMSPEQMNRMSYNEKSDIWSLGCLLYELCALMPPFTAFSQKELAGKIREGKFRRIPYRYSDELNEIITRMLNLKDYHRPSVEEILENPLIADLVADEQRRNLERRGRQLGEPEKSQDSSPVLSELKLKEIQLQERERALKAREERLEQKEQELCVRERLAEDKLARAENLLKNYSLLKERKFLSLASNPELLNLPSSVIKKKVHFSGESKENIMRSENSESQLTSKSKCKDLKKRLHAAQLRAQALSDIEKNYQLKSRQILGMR
# [5] = biological target: T3, Serine/threonine-protein kinase Nek2 (Homo sapiens); details: at 1 µM
# [6] = biological target: Serine/threonine-protein kinase Nek6 (Homo sapiens) (UniProt Q9HC98); details: at 0.1 µM
# [7] = biological target: Serine/threonine-protein kinase Nek6 (Homo sapiens) (UniProt Q9HC98); details: at 1 µM
# [8] = biological target: Serine/threonine-protein kinase Nek7 (Homo sapiens) (UniProt Q8TDX7); details: at 0.1 µM
# [9] = biological target: Serine/threonine-protein kinase Nek7 (Homo sapiens) (UniProt Q8TDX7); details: at 1 µM
# [10] = biological target: T4, Serine/threonine-protein kinase Nek9 (Homo sapiens) (UniProt Q8TD19); details: at 0.1 µM
# T4 sequence (whole entry): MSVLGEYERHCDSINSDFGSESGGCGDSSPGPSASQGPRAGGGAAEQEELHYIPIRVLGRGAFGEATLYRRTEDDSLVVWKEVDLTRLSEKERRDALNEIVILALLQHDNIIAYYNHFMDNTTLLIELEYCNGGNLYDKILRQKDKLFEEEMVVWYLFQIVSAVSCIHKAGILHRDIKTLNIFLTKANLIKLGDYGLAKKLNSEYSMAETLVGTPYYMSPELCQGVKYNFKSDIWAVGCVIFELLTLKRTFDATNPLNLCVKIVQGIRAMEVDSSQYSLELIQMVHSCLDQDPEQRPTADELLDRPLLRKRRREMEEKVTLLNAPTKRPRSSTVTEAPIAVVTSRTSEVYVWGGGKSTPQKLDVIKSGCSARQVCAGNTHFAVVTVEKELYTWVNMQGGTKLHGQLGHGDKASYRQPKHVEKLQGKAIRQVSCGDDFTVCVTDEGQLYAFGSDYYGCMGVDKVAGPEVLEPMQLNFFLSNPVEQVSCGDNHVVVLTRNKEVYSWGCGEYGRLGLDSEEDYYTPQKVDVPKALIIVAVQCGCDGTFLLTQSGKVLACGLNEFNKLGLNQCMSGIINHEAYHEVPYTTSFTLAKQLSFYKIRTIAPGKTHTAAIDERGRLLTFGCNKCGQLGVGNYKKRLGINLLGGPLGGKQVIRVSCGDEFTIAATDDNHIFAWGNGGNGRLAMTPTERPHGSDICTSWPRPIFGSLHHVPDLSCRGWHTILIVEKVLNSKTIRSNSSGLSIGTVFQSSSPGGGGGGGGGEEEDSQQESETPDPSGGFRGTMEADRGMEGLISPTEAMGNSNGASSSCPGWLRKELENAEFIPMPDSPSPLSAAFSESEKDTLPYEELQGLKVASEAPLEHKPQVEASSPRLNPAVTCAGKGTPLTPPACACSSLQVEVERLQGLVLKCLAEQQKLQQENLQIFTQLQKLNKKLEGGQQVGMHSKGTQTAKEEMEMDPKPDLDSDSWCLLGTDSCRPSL
# [11] = biological target: T4, Serine/threonine-protein kinase Nek9 (Homo sapiens); details: at 1 µM
# [12] = biological target: Serine/threonine-protein kinase PLK1 (Homo sapiens) (UniProt P53350); details: at 0.1 µM
# [13] = biological target: Serine/threonine-protein kinase PLK1 (Homo sapiens) (UniProt P53350); details: at 1 µM
# [14] = biological target: T5, Dual specificity protein kinase TTK (Homo sapiens) (UniProt P33981); details: at 0.1 µM
# T5 sequence (whole entry): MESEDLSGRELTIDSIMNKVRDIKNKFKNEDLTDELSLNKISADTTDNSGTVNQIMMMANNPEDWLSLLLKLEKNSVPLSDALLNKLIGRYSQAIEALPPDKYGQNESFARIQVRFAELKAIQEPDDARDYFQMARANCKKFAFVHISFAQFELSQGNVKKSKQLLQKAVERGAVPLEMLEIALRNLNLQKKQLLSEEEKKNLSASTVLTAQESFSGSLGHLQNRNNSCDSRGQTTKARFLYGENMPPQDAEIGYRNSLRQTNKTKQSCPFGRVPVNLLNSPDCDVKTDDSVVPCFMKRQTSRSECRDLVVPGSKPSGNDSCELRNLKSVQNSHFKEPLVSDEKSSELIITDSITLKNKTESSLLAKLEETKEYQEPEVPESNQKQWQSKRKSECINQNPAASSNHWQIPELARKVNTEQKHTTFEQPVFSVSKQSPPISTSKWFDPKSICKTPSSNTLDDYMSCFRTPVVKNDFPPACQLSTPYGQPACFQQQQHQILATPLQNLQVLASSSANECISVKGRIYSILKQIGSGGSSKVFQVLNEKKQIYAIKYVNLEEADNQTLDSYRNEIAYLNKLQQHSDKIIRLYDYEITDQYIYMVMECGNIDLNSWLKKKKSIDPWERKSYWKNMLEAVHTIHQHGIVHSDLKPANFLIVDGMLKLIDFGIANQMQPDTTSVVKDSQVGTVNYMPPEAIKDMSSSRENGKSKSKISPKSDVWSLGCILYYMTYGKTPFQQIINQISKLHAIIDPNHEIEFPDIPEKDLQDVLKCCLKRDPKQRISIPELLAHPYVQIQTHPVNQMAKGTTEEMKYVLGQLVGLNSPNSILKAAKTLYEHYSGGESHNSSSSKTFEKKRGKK
# [15] = system: T6, Receptor-type tyrosine-protein kinase FLT3 (Homo sapiens), P36888 [D835Y]; details: at 1 µM
# T6 sequence (whole entry): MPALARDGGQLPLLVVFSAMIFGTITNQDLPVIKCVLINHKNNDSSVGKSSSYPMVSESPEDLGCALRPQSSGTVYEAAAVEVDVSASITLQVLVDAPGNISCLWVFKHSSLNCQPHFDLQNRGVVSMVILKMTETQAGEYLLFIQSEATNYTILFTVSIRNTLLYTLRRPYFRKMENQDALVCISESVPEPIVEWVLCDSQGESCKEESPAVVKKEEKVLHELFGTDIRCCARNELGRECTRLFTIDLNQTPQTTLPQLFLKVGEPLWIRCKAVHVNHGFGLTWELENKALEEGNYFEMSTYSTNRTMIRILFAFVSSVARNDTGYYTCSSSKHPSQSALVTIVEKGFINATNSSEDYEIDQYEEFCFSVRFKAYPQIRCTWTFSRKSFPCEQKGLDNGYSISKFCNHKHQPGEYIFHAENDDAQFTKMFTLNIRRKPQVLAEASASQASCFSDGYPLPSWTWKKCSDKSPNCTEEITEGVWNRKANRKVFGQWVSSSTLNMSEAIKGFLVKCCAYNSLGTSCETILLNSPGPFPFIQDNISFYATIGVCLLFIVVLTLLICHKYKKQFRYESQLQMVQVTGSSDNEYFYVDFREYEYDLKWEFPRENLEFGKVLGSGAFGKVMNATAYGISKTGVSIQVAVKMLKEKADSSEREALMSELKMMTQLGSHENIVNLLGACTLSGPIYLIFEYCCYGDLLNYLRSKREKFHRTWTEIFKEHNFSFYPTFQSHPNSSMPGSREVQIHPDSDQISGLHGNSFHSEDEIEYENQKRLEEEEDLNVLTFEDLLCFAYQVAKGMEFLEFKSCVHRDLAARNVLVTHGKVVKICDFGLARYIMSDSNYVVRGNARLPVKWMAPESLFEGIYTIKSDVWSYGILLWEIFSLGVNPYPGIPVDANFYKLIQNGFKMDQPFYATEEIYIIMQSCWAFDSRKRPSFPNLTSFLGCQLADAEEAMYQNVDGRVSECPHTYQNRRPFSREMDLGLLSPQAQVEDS
# [16] = biological target: Vascular endothelial growth factor receptor 3 (Homo sapiens) (UniProt P35916); details: at 0.1 µM
# [17] = biological target: Vascular endothelial growth factor receptor 3 (Homo sapiens) (UniProt P35916); details: at 1 µM
# [18] = biological target: Macrophage colony-stimulating factor 1 receptor (Homo sapiens) (UniProt P07333); details: at 0.1 µM
# [19] = biological target: Macrophage colony-stimulating factor 1 receptor (Homo sapiens) (UniProt P07333); details: at 1 µM
# [20] = biological target: Tyrosine-protein kinase Fyn (Homo sapiens) (UniProt P06241); details: at 0.1 µM
# Chain of Tyrosine-protein kinase Fyn (Homo sapiens) (P06241 2-537 limits assumed): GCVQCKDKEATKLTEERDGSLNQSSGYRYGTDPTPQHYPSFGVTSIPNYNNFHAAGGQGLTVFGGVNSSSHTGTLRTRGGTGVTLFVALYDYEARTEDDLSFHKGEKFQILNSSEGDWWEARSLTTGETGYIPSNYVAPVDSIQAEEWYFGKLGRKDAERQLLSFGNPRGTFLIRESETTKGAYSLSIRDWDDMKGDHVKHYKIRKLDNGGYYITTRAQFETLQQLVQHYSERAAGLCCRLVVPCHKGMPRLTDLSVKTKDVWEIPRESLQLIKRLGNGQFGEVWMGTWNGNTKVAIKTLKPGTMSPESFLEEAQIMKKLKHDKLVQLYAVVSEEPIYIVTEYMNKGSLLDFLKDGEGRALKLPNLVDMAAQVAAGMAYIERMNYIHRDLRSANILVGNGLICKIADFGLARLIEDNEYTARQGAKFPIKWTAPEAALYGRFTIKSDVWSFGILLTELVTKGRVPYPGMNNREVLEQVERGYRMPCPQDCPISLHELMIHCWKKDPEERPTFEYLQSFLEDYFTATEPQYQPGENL
# Chain of Serine/threonine-protein kinase Nek7 (Homo sapiens) (Q8TDX7 whole entry, looked up): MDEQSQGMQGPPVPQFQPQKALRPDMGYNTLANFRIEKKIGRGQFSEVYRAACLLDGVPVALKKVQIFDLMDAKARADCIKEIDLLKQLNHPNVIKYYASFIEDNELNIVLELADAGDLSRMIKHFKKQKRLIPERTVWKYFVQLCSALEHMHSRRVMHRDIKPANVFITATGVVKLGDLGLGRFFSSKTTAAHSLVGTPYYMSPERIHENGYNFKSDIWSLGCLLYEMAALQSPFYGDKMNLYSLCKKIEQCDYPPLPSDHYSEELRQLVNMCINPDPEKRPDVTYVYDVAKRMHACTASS
# Chain of Vascular endothelial growth factor receptor 3 (Homo sapiens) (P35916 whole entry): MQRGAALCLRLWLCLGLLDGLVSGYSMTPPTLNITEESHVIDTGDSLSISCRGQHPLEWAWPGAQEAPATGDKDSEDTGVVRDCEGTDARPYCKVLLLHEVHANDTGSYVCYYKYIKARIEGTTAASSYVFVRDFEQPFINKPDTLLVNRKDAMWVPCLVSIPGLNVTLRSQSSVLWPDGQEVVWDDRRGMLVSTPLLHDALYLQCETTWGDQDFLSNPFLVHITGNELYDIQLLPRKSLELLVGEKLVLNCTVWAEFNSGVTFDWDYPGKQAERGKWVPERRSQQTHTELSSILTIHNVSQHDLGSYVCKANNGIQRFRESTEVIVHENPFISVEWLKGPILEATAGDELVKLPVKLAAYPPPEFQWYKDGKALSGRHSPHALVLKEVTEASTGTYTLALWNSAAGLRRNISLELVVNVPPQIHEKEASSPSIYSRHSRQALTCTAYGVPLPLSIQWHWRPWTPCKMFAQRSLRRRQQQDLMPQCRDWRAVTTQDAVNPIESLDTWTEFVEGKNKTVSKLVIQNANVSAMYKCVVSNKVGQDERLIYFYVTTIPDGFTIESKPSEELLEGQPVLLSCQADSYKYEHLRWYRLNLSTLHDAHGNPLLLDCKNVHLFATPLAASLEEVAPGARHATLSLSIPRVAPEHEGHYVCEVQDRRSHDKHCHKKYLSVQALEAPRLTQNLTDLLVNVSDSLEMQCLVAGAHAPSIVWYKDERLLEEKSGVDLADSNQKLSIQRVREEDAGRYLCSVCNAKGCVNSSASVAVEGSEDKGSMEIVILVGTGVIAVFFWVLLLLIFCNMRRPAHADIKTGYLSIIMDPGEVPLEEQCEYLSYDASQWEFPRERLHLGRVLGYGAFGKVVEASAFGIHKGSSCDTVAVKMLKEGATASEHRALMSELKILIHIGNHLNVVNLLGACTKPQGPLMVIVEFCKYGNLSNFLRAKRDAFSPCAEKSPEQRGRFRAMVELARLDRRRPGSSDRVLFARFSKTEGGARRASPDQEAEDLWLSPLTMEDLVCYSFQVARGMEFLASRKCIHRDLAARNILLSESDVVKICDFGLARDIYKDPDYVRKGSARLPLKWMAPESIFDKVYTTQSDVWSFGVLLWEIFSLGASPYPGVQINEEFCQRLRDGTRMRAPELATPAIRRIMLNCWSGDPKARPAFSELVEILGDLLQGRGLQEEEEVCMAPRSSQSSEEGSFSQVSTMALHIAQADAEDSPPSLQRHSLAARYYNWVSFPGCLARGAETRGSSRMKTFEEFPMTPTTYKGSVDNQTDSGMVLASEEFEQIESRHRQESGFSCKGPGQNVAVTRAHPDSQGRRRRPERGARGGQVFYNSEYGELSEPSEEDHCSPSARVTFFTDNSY
# Chain of Serine/threonine-protein kinase PLK1 (Homo sapiens) (P53350 whole entry): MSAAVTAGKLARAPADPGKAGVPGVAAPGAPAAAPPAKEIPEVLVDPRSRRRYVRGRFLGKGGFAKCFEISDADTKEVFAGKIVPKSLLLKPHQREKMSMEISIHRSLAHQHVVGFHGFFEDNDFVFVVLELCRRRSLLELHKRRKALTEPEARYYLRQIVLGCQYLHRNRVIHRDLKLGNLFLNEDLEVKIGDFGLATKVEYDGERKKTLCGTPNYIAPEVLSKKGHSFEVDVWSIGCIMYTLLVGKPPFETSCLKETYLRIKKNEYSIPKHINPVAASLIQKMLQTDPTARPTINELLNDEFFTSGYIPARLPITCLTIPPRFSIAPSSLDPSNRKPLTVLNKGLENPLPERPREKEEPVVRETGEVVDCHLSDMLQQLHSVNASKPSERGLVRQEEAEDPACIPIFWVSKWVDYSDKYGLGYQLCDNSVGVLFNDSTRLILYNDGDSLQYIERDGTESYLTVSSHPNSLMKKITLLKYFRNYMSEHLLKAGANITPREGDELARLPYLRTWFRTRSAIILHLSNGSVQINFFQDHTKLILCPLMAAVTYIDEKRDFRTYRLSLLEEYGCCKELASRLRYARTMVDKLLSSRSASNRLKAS
# Chain of Macrophage colony-stimulating factor 1 receptor (Homo sapiens) (P07333 whole entry): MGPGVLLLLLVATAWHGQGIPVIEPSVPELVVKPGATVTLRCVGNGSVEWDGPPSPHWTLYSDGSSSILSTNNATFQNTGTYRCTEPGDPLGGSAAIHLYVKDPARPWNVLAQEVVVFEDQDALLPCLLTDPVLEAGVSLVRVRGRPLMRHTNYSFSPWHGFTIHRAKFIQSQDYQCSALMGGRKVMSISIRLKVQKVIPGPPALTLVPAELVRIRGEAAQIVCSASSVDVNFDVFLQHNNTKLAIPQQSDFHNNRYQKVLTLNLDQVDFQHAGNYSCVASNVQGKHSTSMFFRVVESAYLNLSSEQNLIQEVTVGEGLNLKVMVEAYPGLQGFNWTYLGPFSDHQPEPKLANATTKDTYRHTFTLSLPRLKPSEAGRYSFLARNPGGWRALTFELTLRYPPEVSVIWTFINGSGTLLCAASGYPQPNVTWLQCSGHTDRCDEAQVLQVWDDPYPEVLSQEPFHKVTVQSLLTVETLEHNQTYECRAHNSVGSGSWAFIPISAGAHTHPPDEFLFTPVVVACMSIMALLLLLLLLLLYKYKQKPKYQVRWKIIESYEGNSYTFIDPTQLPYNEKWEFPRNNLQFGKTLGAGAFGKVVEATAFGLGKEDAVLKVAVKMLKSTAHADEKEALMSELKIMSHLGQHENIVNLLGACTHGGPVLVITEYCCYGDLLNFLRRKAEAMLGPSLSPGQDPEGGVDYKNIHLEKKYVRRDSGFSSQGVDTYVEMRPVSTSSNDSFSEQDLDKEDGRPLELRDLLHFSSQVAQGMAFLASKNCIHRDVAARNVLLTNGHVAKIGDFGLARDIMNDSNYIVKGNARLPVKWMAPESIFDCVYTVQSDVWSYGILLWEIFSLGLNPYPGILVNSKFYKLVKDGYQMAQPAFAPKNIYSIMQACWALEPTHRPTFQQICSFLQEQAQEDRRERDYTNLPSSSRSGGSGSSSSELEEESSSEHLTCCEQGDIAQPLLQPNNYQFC
# Chain of Serine/threonine-protein kinase Nek6 (Homo sapiens) (Q9HC98 whole entry): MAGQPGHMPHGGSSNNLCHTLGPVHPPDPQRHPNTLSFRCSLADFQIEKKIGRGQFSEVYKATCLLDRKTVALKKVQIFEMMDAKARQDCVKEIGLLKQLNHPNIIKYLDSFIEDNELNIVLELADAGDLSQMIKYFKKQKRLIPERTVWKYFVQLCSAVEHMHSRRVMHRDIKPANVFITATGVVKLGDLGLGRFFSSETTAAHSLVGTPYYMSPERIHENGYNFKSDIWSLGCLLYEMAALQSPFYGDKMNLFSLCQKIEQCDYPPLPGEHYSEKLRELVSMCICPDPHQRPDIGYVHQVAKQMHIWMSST
SMILES,inhibition [1] [%],inhibition [2] [%],inhibition [3] [%],inhibition [4] [%],inhibition [5] [%],inhibition [6] [%],inhibition [7] [%],inhibition [8] [%],inhibition [9] [%],inhibition [10] [%],inhibition [11] [%],inhibition [12] [%],inhibition [13] [%],inhibition [14] [%],inhibition [15] [%],inhibition [16] [%],inhibition [17] [%],inhibition [18] [%],inhibition [19] [%],inhibition [20] [%]
Cc1cccc(Nc2ncc(-c3ccccc3)o2)c1,6.48,4.04,3.56,3.46,3.62,0.75,2.04,2.47,4.58,8.57,4.73,2.24,6.33,6.38,18.6,5.49,9.11,9.54,25.7,3.07
CCn1c(-c2nonc2N)nc2ccccc21,1.58,2.18,2.6,3.43,4.15,5.78,0.38,2.9,4.22,0.97,0.94,6.53,2.85,3.51,-3.67,5.92,5.29,0.61,2.71,0.86
CNC(=O)c1cccc(C#Cc2cncnc2Nc2ccc(OCc3cccc(F)c3)c(Cl)c2)c1,1.01,-0.52,-1.06,0.09,-0.96,1.08,1.68,0.01,0.48,0.64,4.28,-0.42,0.52,3.66,0.94,-2.07,3.4,1.48,7.16,1.46
